Screening data (PubChem)
Most compounds without a hit are left out; they make up all but 7.6% or so of the library.
p53 reactivator = restores transcriptional activity of mutant p53; H1299 p53-A138V BP100-luciferase reporter, luminescence, 24 h; Potency, µM (series often up to 92.2 µM), actives largely listed as activators; hit rate 0.063% among 320,000; AID 504706; note: nearly all actives have a fitted effect of over 45% in size
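H1299 (p53-null), stable ts p53-A138V + BP100-Luc; 1000 cells/well, Opti-MEM/10% FBS; cpd 4 pt, 1:5; 24 h, 37 deg C, 5% CO2; detection reagent 10 min RT; luminescence.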
Giardia kill = Giardia lamblia killing; Giardia lamblia trophozoite viability; activity change, % at 7.66 µM, hits read low; hit rate 0.15% among 340,000; in the data active = activity change below about -80%; inconclusive = between about -30% and that limit;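 note: parasites exposed to compound for two days anaerobically before the ATP read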
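Giardia trophozoites, 100 cells per well, were exposed to compounds for 48 hrs at 37 deg C under anaerobic conditions; viability was then read as ATP content by bioluminescence after 15-30 min at room temperature.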
BRCA1 expr act = activators of BRCA1 expression; hit rate 1.1% among 380,000; Potency, µM (titrated, usually from 46.1 µM), most hits filed as activators; MCF7-BRCA1-FFLuc reporter, luminescence, 48 h; response scale: scaled: vehicle 0%, 10 µM genistein 100%; note: nearly all actives have a fitted effect of over 80% in size
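48 h compound treatment of MCF7-BRCA1-FFLuc cells (phenol-red free MEM, 37 °C), then 15 min with luciferase substrate and luminescence imaging.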
ELG1 DNA repair = blocks ELG1-dependent DNA repair in HEK293T cells; HEK293T ELG1-luciferase reporter, luminescence, 16 h; DNA damage induced by 5-fluorouridine; hit rate 2.3% among 330,000; AID 504467; Potency, µM (highest dose often 46.1 µM), actives largely listed as inhibitors; note: nearly all actives have a fitted effect of over 55% in size
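Cells (2,000 per well) received 5-fluorouridine plus test compound or DMSO and were incubated 16 hr at 37 °C, 5% CO2. Luciferase activity was read by luminescence 30 min after ONE-Glo addition; signal suppression marked inhibition of damage-induced ELG1 function.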
Gal4-VP16 FLuc = inhibits Gal4-VP16 luciferase reporter, ROR gamma counter-screen. Drosophila S2 Gal4-VP16 UAS-luciferase, luminescence, 20 h. Potency, µM (doses to about 53.6 µM), usual class: inhibitors. hit rate 3.5% among 310,000;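 note: Gal4-VP16 expression switched on by copper sulfate through the metallothionein promoter; nearly all actives have a fitted effect of over 50% in size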
RORgamma inh = blocks mouse ROR gamma transcriptional activity. Potency, µM (titrated, usually from 53.6 µM), actives largely listed as inhibitors. AID 2551. hit rate 5.4% among 310,000. Drosophila S2 Gal4-RORgamma UAS-luciferase reporter, 20 h; note: nearly all actives have a fitted effect of over 60% in size
Target sequence (P51450 whole entry, looked up, the tested form may be a part): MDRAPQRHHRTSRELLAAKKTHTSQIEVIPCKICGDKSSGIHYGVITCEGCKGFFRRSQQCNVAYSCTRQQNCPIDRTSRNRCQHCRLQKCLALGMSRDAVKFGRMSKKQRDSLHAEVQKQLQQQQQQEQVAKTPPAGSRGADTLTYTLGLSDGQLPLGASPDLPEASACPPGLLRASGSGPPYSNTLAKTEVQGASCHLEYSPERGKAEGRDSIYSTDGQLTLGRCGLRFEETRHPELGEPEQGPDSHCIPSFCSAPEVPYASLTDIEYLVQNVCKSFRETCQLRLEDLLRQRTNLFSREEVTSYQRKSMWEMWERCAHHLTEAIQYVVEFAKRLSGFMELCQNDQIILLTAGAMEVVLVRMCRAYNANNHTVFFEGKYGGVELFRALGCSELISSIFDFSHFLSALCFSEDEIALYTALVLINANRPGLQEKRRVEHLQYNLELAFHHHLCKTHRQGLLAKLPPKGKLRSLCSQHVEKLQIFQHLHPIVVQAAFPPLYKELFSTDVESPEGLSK
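In this cell-based reporter format, copper sulfate (700 uM final) drives Gal4–ROR gamma fusion expression from a metallothionein promoter in Drosophila Schneider cells; compounds preincubated 1 hr, reporter read after 20 hr at ambient temperature.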
Hits are given with their value; n = inactive; u = inconclusive; x = no result given; [ ] = remark or other dose. Unless noted, calls come from the whole dose curve; as a rule, active = well fitted curve in the direction sought with a large enough effect; inconclusive = small, poorly fitted or top-dose-only effect, or another doubt; inactive = no such curve, though single readings can be large; an effect the other way counts as inactive or inconclusive.

SMILES	p53 reactivator	Giardia kill	BRCA1 expr act	ELG1 DNA repair	Gal4-VP16 FLuc	RORgamma inh
C/C(CCc1ccc2c(c1)OCO2)=N\N=C(/N)SC1CC(=O)N(c2ccc(Cl)cc2)C1=O (stereo not drawn)	n	n	n	n	u	8.9µM
O=C(COc1ccc2c3c(c(=O)oc2c1)CCCC3)NCCCN1CCOCC1	n	n	n	n	n	n
O=C(c1ccc(Cn2c(=O)[nH]c3ccccc3c2=O)cc1)N1CCN(c2ccc(F)cc2)CC1	n	n	n	18µM	n	u
O=C(Cc1ccc(O)cc1)NC1CCCCCC1	u	n	3.5µM	u	n	n
COc1cccc(C2=CC(c3ccccc3)n3nnnc3N2)c1 (stereo not drawn)	n	n	n	n	35.5µM	u
COc1cccc(-c2nc(-c3ccccc3)no2)c1	u	n	n	u	u	n
COCCN(Cc1cc2cc(C)ccc2n2nnnc12)C(=S)Nc1ccc(C)cc1	n	n	n	16.4µM	n[10 µM]	n
S=C(NCCc1ccccn1)Nc1cc(Cl)cc(Cl)c1	n	n	n	u	u	5µM
C=C(C)C1CCC(C)=C1CC(C)(C)/C=N\n1cnnc1 (stereo not drawn)	n	n	n	n	n	n
Cc1cnc(CN2CCCC(C(=O)c3ccc4c5c(cccc35)CC4)C2)[nH]1 (stereo not drawn)	n	n	n	u	n	11.2µM
C=CCn1cnc2c(c1=O)c1nc3ccccc3nc1n2/N=C/c1ccccn1	n	n	n	12µM	n	n[10 µM]
O=C(N/N=C/c1oc(O)c2ccccc12)c1ccccc1O	n	n	n	n	n	u
CCCCCCCn1c(NC(=O)CC)nc2ccccc21	n	n	n	u	0.63µM	0.089µM
Cc1cccc(C(=O)NC2=NCCS2)c1	n	n	n	u	n	11µM
CCC(=O)Nc1cccc(-c2nc3ncccc3o2)c1C	u	n	n	n	n	n
COc1ccc(CC(=O)NCc2ccc3c(c2)cc(C)n3C)cc1	n	n	n	n	n	n
O=[N+]([O-])c1ccc(Sc2ccncn2)c([N+](=O)[O-])c1	x	x	n	x	x	x
CCCCCC[n+]1c(-c2ccccc2)csc1Nc1ccccc1	n	n	n	n	n	n
CCc1c(C)nc(Nc2nc(C)c3ccc(OC)cc3n2)[nH]c1=O	n	n	n	u	n	n
COc1ccc(-c2csc(NC(=O)C3CCN(c4ncnc5sc(C)c(C)c45)CC3)n2)cc1OC	n	n	n	5.17µM	x	x
O=C(Nc1nnc(-c2cccs2)o1)C1CC1	n	n	n	u	7.1µM	7.1µM
O=C(NCc1ccccc1)c1cc(C2COCCN2C(=O)c2ccccc2)on1 (stereo not drawn)	x	x	n	x	x	x
CCn1c(=O)cc(SCC(=O)NCCCN2CCN(c3ccccc3F)CC2)c2ccccc21	n	n	n	u	n	n
O=C(O)c1cc(-c2ccc(/C=N/NC(=S)Nc3ccccc3)o2)ccc1Cl	n	n	n	u	n[10 µM]	11µM
CC1(C)CC(=O)C2=C(C1)Nc1cc(Cl)ccc1S2	n	n	n	23.1µM	n	n
SMILES	p53 reactivator	Giardia kill	BRCA1 expr act	ELG1 DNA repair	Gal4-VP16 FLuc	RORgamma inh
CC1=Nc2cccc3cccc(c23)N1C	n	n	n	n	n	u
O=C(OCC(=O)N1CCc2ccccc21)c1c2c(nc3ccccc13)CCCCC2	n	n	n	23µM	n	n
O=c1[nH]cc(Cc2ccccc2)c(=O)[nH]1	x	x	n	x	x	x
S=C(c1ccc(-c2ccc(Cl)cc2Cl)o1)N1CCCCC1	u	n	7.9µM	u	u	u
CCOc1cc(C2Nc3ccccc3C(=O)N2c2ccccc2)c(Br)cc1OCC(=O)O (stereo not drawn)	n	n	n	n	n	n
Cc1c(NC(=O)CSc2ccc(Cl)cc2)cccc1-c1nc2ncccc2o1	n	n	n	9.2µM	n	n
O=C(CCn1cnnn1)Nc1cc(C(F)(F)F)cc(C(F)(F)F)c1	x	x	n	x	x	x
COCCNC(=O)CN1CCC(NC(=O)c2ccco2)CC1	n	n	n	n	u	13µM
CCCn1c(C2CCCN2c2nc(-c3cccc(Br)c3)cs2)nc2cc(Cl)c(Cl)cc21 (stereo not drawn)	x	n	n	n	5.62µM	2.51µM
Cc1cccc(N2CCN(C(=O)C3CCN(S(=O)(=O)c4cccc5cccnc45)CC3)CC2C)c1 (stereo not drawn)	n	n	n	18.4µM	n	n
CN(C)c1ccc(Nc2nc(-c3cccnc3)cs2)cc1	n	u	n	u	u	u
C=CCc1ccc(O)c(-c2cc(CC=C)ccc2O)c1	n	n	n	n	u	n
C[C@H]1COC(=O)[C@H](CC(=O)OC(C)(C)C)C/C=C\C[C@@H](CC(=O)NCCO)C(=O)N1	n	n	n	u	x	x
CCCN(C)C1CN(Cc2cn(Cc3ccc(C(F)(F)F)cc3)nn2)S(=O)(=O)C1 (stereo not drawn)	x	x	n	x	x	x
CC(=O)Nc1cccc(Nc2nc(-c3ccccc3)nc3ccccc23)c1	n	n	n	u	n	n
COc1cccc(-c2c(C(=O)N/N=C/c3ccoc3)nnn2-c2nonc2N)c1	n	n	n	n	u	13µM
Cc1cc(C)c(O)c(-c2cc(C(=O)Nc3cccnc3)[nH]n2)c1	n	n	n	20.6µM	n	n
O=C(NCC1CCCO1)c1cccc(Oc2ccc([N+](=O)[O-])cc2)c1 (stereo not drawn)	n	n	n	n	n	u
Cc1ccc(C(=O)NCCn2cc(SCC(=O)Nc3nnc(C)s3)c3ccccc32)cc1	n	n	n	u	n	14.1µM
CCN1CCN(Cc2ccc(NC(=O)c3cc(NC(=O)c4nccnc4N)cc(OC)c3)cc2C(F)(F)F)CC1	n	n	n	n	n	n
COC(=O)N1CCC2(CC1)CN(C(=O)Nc1ccccc1)C2	x	x	x	x	n	n
COC(=O)c1cccc(S(=O)(=O)N2CCOCC2)c1	n	n	n	n	n	n
CCN(C(=O)c1ccc2c(Cl)c3c(nc2c1)CCC3)c1ccc(C)c(C)c1	n	n	n	u	n	u
Cc1ccc(/C=C2\SC(=S)N(CCCC(=O)Nc3nccs3)C2=O)cc1	n	n	n	n	n	n
CCCCCCNCc1ccc(Br)cc1	n	n	n	n	n	n
CS(=O)(=O)c1cccc(-c2nnc(NC(=O)c3ccc(S(=O)(=O)N4CCCC4)cc3)o2)c1	n	n	n	n	x	x
c1ccc2c(CCNc3ncnc4nc[nH]c34)c[nH]c2c1	u	n	n	6.5µM	u	u
